This is an account of results in PubChem BioAssay (NCI).

Compounds without any hit were thinned out: in the full panel of roughly 83,000, 20% have a hit.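 Treatment: one concentration, 48 hours, 96-well format. Scoring: percent growth, with anything below 10 considered active.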 Unmarked numbers belong to inactive results. Activity calls are given as the source filed them.

Common to all, as to experiment: NCI-60 one-dose screen, 48 h (100 = growth as untreated, 0 = no growth, -100 = all killed)
Settings in all cases: 10 µM

The subject of assay [1] is T-47D breast.
The subject of assay [2] is BT-549 breast.
Assay [3] concerns MDA-MB-435 melanoma.
Assay [4] relates to SW-620 colon.
Assay [5] concerns MCF7 breast.
Assay [6] deals with HCT-116 colon.
Assay [7] has as its system HCC-2998 colon.
For assay [8], the system named is KM12 colon.

Consider `O=C(NC1CCCC1)c1ccc(N2CCC(NCc3cccc(C(F)(F)F)c3)CC2)cc1`, for which the growth in assay [1] was 83.2%; in assay [2] it was 89.3%; in assay [3], 105%; in assay [4], 97%; in assay [5], 95.8%; in assay [6], 86.5%. Also, the figures for the growth in assay [7] and in assay [8] were 41.2% and 84.5%, respectively.

Consider `O=C(Nc1cccc(C(F)(F)F)c1)C(Cl)Cl`, for which the growth was 87.9% in assay [1]; 102% in assay [2]; 103% in assay [3]; 104% in assay [4]; 90.2% in assay [5]; 98.1% in assay [6]. Further, the growth in assay [7] is 105%; in assay [8], 94.8%.

On to `COc1ccc2nc(-c3ccccc3)cc(C(C)=O)c2c1`, for which the growth is 69.5% in assay [1]; 93.6% in assay [2]; 98% in assay [3]; 99.9% in assay [4]; 72.6% in assay [5]; 91.2% in assay [6]. Further, the growth in assay [7] is 107%; in assay [8], 103%.

As for `O=C(CCl)N1c2ccccc2Sc2ccc3ccccc3c21`, the growth is -68.2% (active) in assay [1]; -40.9% (active) in assay [2]; -34.7% (active) in assay [3]; -65.6% (active) in assay [4]; 10% (active) in assay [5]; -99.6% (active) in assay [6]. Moreover, the growth in assay [7] was -94.4% (active); in assay [8] it was -77.5% (active).

As to `Cc1cc2cc3c(=O)[nH]c(=O)cc-3n(CC(O)C(O)C(O)CO)c2cc1C` (stereo not given), the growth in assay [1] was 95.1%; in assay [2] it was 104%; in assay [3] it was 104%; in assay [4], 89.8%; in assay [5], 101%; in assay [6], 101%. The growth in assay [7] was 109%; in assay [8], 108%.

For the molecule `COc1ccc2oc(=O)cc(C(c3ccc[nH]3)c3ccc[nH]3)c2c1`, the growth in assay [1] is 22.5%; in assay [2] it was -13.4% (active); in assay [3], -24.3% (active); in assay [4], 25.6%; in assay [5], 13.9%; in assay [6], -3.62% (active). The growth was -5.71% (active) in assay [7] and 4.33% (active) in assay [8].

On to `Cc1ccc(NC(=O)/C=N/O)cc1C`, for which the growth was 76.4% in assay [1]; 91.6% in assay [2]; 96.5% in assay [3]; 100% in assay [4]; 61.5% in assay [5]; 98.1% in assay [6]. Also, the growth is 116% in assay [7] and 104% in assay [8].

With `COc1ccc(/C=C(\c2cc(OC)c(OC)c(OC)c2)c2nnc(-c3cccs3)o2)cc1`, the growth in assay [1] was 78.7%; in assay [2] it was 84.4%; in assay [3], 65.9%; in assay [4], 89.1%; in assay [5], 72.4%; in assay [6], 66.4%. Moreover, the growth in assay [7] is 89.2%; in assay [8] it was 90%.

Take `CCCCn1c(=O)[nH]c(N)c(C(c2ccc(Cl)cc2)c2c(N)[nH]c(=O)n(CCCC)c2=O)c1=O`: the growth was 21% in assay [1]; 49.8% in assay [2]; 31.1% in assay [3]; 64.2% in assay [4]; 21.1% in assay [5]; 27.3% in assay [6]. The growth in assay [7] is 54.7%; in assay [8] it was 35.3%.

For `NC1CCC(Nc2nc(NCc3ccc(-c4ccccc4O)nc3)c3ncn(C4CCCC4)c3n2)CC1` (stereo not given), the growth was -34.2% (active) in assay [1]; -28% (active) in assay [2]; -81.5% (active) in assay [3]; 0.393% (active) in assay [4]; -62.4% (active) in assay [5]; -55.8% (active) in assay [6]. In addition, the figures for the growth in assay [7] and in assay [8] were -73.3% (active) and -16.2% (active), respectively.

As to `COC(=O)[C@]12CC[C@@H](C)[C@H](C)[C@@H]1C1=CC[C@@H]3[C@@]4(C)CC(=O)[C@H](O)[C@@](C)(CO)[C@@H]4C(=O)C[C@@]3(C)[C@]1(C)CC2`, the growth in assay [1] was -15.8% (active); in assay [2], -31.4% (active); in assay [3], 11.4%; in assay [4] it was 1.83% (active); in assay [5], -13.4% (active); in assay [6], -43.1% (active). Also, the growth in assay [7] was -61.1% (active); in assay [8] it was -37.3% (active).

Consider `COc1cc2ccnc(C=O)c2cc1OC`, for which the growth in assay [1] was 60.7%; in assay [2] it was 56.3%; in assay [3] it was 31.1%; in assay [4], 30.2%; in assay [5], 23.8%; in assay [6], 9.15% (active). Further, the values for the growth in assay [7] and in assay [8] were 104% and 92.1%, respectively.

With `Cc1ccccc1[P+](Cc1ccccc1)(c1ccccc1)c1ccccc1`, the growth in assay [1] is -3.4% (active); in assay [2], 10.3%; in assay [3], 1% (active); in assay [4], 30%; in assay [5], 10.4%; in assay [6], 12.7%. Moreover, the figures for the growth in assay [7] and in assay [8] were 16.5% and 8.7% (active), respectively.

With `CN1CCN(c2nc(-c3cccnc3)nc3sc4c(c23)CCCCCC4)CC1`, the growth was 77.4% in assay [1]; 95.3% in assay [2]; 98.4% in assay [3]; 102% in assay [4]; 88.2% in assay [5]; 85.3% in assay [6]. Also, the results for the growth in assay [7] and in assay [8] were 56.7% and 100%, respectively.

As to `CCCCCN(CCCCC)C(C)C(O)c1ccc2cc(Cl)c3ccccc3c2c1` (stereo not given), the growth in assay [1] is 83.8%; in assay [2] it was 110%; in assay [3], 103%; in assay [4] it was 80%; in assay [5], 90.6%; in assay [6], 65.7%. Further, the growth in assay [7] was 97.6%; in assay [8], 103%.
